# Source: PubChem BioAssay
# A selection: hits, their analogues and other compounds. The true share with any hit is near 3.1%.
# TrxR1 substrate: is turned over as a substrate by rat TrxR1; O89049; purified TrxR1 substrate turnover, NADPH consumption readout; Potency, µM (highest dose often 114 µM), inactives show at the highest dose activity change, negative = substrate turnover; 390,000 compounds, 0.01% hits; note: % is set by controls: 0 for no effect and ±100 for the full control effect; nearly all actives have a fitted effect of over 50% in size
#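 Rat TrxR1, dispensed at 90 nM, was prereduced with 400 uM NADPH (final) for 5 min at ~22 deg C, then incubated with compound 15 min before 400 uM selenite. A first-read NADPH fluorescence drop versus no-compound background flagged substrates.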
# IDH1 R132H inh: blocks human mutant IDH1 R132H enzyme | O75874 | IDH1-R132H enzyme, NADPH consumption, diaphorase/resazurin fluorescence | Potency, µM (highest dose often 76.6 µM), for the others: at the highest dose activity change, negative = inhibition, usual class: inhibitors | 390,000 compounds, 0.093% hits; note: % is set by controls: 0 for no effect and ±100 for the full control effect; nearly all actives have a fitted effect of over 65% in size
# Target sequence (O75874 whole entry R132H, stated change not applied): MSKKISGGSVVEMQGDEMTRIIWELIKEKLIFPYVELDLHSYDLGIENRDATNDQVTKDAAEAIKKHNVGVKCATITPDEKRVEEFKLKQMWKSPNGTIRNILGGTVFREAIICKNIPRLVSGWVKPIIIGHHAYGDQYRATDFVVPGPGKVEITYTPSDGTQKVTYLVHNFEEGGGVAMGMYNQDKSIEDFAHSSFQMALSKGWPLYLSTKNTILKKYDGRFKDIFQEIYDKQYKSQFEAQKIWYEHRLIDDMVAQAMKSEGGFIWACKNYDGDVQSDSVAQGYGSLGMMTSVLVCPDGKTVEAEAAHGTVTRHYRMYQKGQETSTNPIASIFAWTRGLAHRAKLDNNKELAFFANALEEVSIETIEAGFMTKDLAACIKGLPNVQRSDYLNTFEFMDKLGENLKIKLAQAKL
#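 IDH1-R132H (0.5 ug/mL dispensed) in pH 7.5 Tris buffer was preincubated 30 min with compound, then given a substrate mix of 0.016 mM NADPH and 2 mM alpha-KG for 80 min at room temperature; remaining NADPH was read by diaphorase/resazurin fluorescence.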
# Mito fusion act: mitochondrial division inhibition or fusion activation | S. cerevisiae fusion-defective mutant growth rescue, CellTiterGlo 48 h | Potency, µM (highest dose often 46.1 µM), without a hit: top-dose growth rescue (activation), usual class: activators | 320,000 compounds, 0.23% hits | AID 485298; note: % of control where 0% means no effect; nearly all actives have a fitted effect of over 45% in size
#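 Temperature-sensitive fusion-defective S. cerevisiae (e.g. fzo1-1, mgm1-5) were grown with compound in YPEG medium (3% ethanol, 3% glycerol) for 48 hours at 37C. Growth rescue was measured as viability by CellTiterGlo luminescence after 10 minutes at ambient.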
# A549 tox-1: kills or reduces viability of A549 cells in Nrf2 counter-screen; Potency, µM (doses to about 46 µM), for the others: top-dose activity change, negative = cytotoxicity, usual class: inhibitors; 390,000 compounds, 0.16% hits; A549 ARE-Fluc cells, CellTiter-Fluor viability, 18-24 h; note: % is set by controls: 0 for no effect and ±100 for the full control effect
#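 Cytotoxicity counterscreen: CellTiter-Fluor fluorescence was measured in A549 ARE_Fluc cells after 18-24 h of compound exposure in a concentration series. The subsequent BugLite luminescent read reports ARE-luciferase activity.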
# Nrf2 block: Nrf2 pathway inhibition; A549 ARE-Fluc reporter, luciferase luminescence, 18-24 h; 360,000 compounds, 2.1% hits; Potency, µM (doses to about 46 µM), without a hit: at the highest dose activity change, negative = inhibition, actives largely listed as inhibitors; note: % is set by controls: 0 for no effect and ±100 for the full control effect; nearly all actives have a fitted effect of over 60% in size
#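 Two sequential reads on A549 ARE_Fluc cells exposed to compound for 18-24 h: a CellTiter-Fluor fluorescence read for viability, then a luciferase luminescence read for Nrf2/ARE activity.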
# rTrxR1 inhibitor: rat TrxR1 inhibition. O89049. recombinant rTrxR1, NADPH fluorescence consumption, selenite substrate. Potency, µM (doses to about 114 µM), without a hit: at the top dose activity change, negative = inhibition, most hits filed as inhibitors. 390,000 compounds, 1% hits; note: % is set by controls: 0 for no effect and ±100 for the full control effect; nearly all actives have a fitted effect of over 65% in size
#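 Rat TrxR1 (90 nM in the dispensed reagent) was pre-reduced with 400 uM NADPH for 5 min at room temperature, then incubated with compound for 15 min. After 400 uM selenite was added, NADPH fluorescence (Ex 340/Em 450 nm) was followed for 8 min.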
# FLuc counter 3: counter-screen for Nrf2 inhibitors: firefly luciferase enzyme inhibition; shares compounds with Nrf2 block; Potency, µM (series often up to 57.5 µM), without a hit: at the top dose activity change, negative = inhibition, actives largely listed as inhibitors; 1,400 compounds, 4% hits; purified firefly luciferase, luminescence inhibition; note: % is set by controls: 0 for no effect and ±100 for the full control effect; nearly all actives have a fitted effect of over 65% in size
# A549 tox-2: counter-screen for Nrf2 inhibitors: cytotoxicity in A549 ARE cells | shares compounds with Nrf2 block | A549 ARE-Fluc cells, cytotoxicity counterscreen | Potency, µM (top dose mostly 46.1 µM), inactives show top-dose activity change, negative = cytotoxicity, most hits filed as inhibitors | 1,400 compounds, 2% hits;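 note: cells exposed to compounds for 18 to 24 hours; % is set by controls: 0 for no effect and ±100 for the full control effect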
# Nrf2 ARE inh: confirmation of Nrf2 inhibitors in A549 ARE reporter cells; 1,400 compounds, 74% hits; Potency, µM (highest dose often 46.1 µM), for the others: at the highest dose activity change, negative = inhibition, most hits filed as inhibitors; A549 ARE-firefly luciferase reporter, luminescence; shares compounds with Nrf2 block; note: % is set by controls: 0 for no effect and ±100 for the full control effect; nearly all actives have a fitted effect of over 65% in size
# The depositor's hits bear a star; ? = inconclusive; . = not tested or not shown; [ ] = dose if it differs, or a comment. Calls come from the whole dose curve; as a rule, active = well fitted curve in the direction sought with a large enough effect; inconclusive = small, poorly fitted or top-dose-only effect, or another doubt; inactive = no such curve, though single readings can be large; an effect the other way counts as inactive or inconclusive. Potency is the fitted concentration of half-maximal effect.
SMILES,TrxR1 substrate,IDH1 R132H inh,Mito fusion act,A549 tox-1,Nrf2 block,rTrxR1 inhibitor,FLuc counter 3,A549 tox-2,Nrf2 ARE inh
Cc1ccc(CCNc2ncnc(Cl)c2N)cc1,-3.2%[2.29 µM],8.2%,.,?,3.66µM*,-4.5%[2.29 µM],?,-3.2%,?
COc1cccc(C(=O)NC2CCCc3c2cnn3-c2ccc(C)c(C)c2)c1OC (stereo unspecified),0.8%,8.8%,-2.8%,-3.7%,?,6.0%,.,.,.
Cc1cccc(NC2=NC(C)(C)N=C(N)N2)c1,8.0%,-4.2%,-1.2%,-7.6%,5.17µM*,2.5%[57.1 µM],2.2%,-5.8%,4.61µM*
COC(=O)C1=C(C)NC(=O)/C1=C\c1cccs1,6.3%[57.1 µM],4.1%,4.9%,-14.3%,.,-38.2%,.,.,.
CC[N+](CC)(CC)c1ccc(/C=C/c2ccc3ccccc3n2)cc1,-1.6%,.,.,.,.,-8.9%,23.9µM*,9.2µM*,2.06µM*
Cc1ccc(C(c2sc3nc(-c4ccco4)nn3c2O)N2CCN(c3ccc(F)cc3)CC2)cc1 (stereo unspecified),-4.5%[57.1 µM],-7.2%,.,12.6%,.,9.7%[57.1 µM],.,.,.
O=C(CCN1C(=O)/C(=C/c2ccccc2F)SC1=S)NCCCN1CCOCC1,-5.7%,-1.0%,4.8%,?,?,-12.5%[0.0914 µM],.,.,.
Cc1cccc(Nc2nc(-c3c(C)nc4ccccn34)cs2)c1,15.7%[57.1 µM],-2.1%,-4.2%,-23.5%,9.2µM*,7.4%,-28.1%,-20.8%,6.51µM*
COC(=O)c1ccccc1S(=O)(=O)N1CCn2cccc2C1C (stereo unspecified),3.5%[57.1 µM],-2.1%,-0.5%,-8.0%,1.2%,7.1%[57.1 µM],.,.,.
Cc1cccc(C(=O)N2CCc3cc(-c4nc(NC(=O)CN5CCCC5)sc4C)ccc32)c1,0.0%,-11.0%,-14.9%,-3.6%,3.5%,19.7%,.,.,.
CN(C)S(=O)(=O)c1ccc(C(=O)Nc2nnc(-c3cccs3)o2)cc1,-6.5%,5.2%,8.8%,-4.3%,?,7.4%,.,.,.
C(=C\c1ccc2ccccc2n1)/c1ccccc1,?,8.6%,3.0%,0.5%,?,?,2.6%,?,7.31µM*
CCN(CC)S(=O)(=O)c1ccc(/C=C/C(=O)Nc2ccc(F)c(F)c2F)cc1,8.8%,1.5%,0.2%,-4.3%,?,20.6%,-10.0%,-5.5%,?
COc1ccc(C)cc1NC(=O)Cn1c(=O)cc(C)c2c(C)nn(C)c21,1.2%[57.1 µM],.,.,-3.3%,5.8µM*,13.6%[57.1 µM],3.6%,-4.4%,2.31µM*
Cc1nnsc1C(=O)NC1CCCc2c1cnn2-c1cc(F)cc(F)c1 (stereo unspecified),-13.0%,-0.7%,7.7%,2.3%,?,-10.4%,.,.,.
O=S(=O)(c1ccc(Cl)cc1)N1CCN(Cc2ccc(O)c3ncccc23)CC1,-5.3%[57.1 µM],7.4%,-2.0%,-1.5%,?,3.9%[57.1 µM],.,.,.
Cn1nccc1C(=O)NC1CCCc2c1cnn2-c1ccc(C(C)(C)C)cc1 (stereo unspecified),-5.4%,6.7%,-8.2%,-19.1%,0.731µM*,0.5%,?,-12.1%,0.731µM*
Cc1cnc(NC(=O)C2CC(=O)N(c3cccc(Cl)c3)C2)s1 (stereo unspecified),2.2%,7.2%,2.4%,?,2.06µM*,22.5%,-0.1%,?,.
CC(C)c1ccc(-n2c(-c3ccccc3)c[n+]3c2CCc2ccccc2-3)cc1,0.1%[57.1 µM],-1.1%,-13.9%,10.3µM*,2.06µM*,11.0%[57.1 µM],1.6%,?,2.59µM*
CCc1ccccc1NC(=O)c1ncoc1-c1ccco1,-4.7%[57.1 µM],2.7%,.,-2.6%,.,-1.3%[57.1 µM],.,.,.
Cc1cccc(NC(=O)CSc2nc(C)c(CC(=O)c3ccc(Br)cc3)c(C)c2C#N)c1C,-1.6%,9.9%,0.3%,-1.6%,?,1.9%,.,.,.
COc1cc(NC(=O)c2ccc(-c3nc(CSc4ccccc4)c(C)o3)cc2)cc(OC)c1,0.5%,6.5%,.,0.0%,7.31µM*,19.1%,-14.8%,-7.6%,7.31µM*
O=S(=O)(NC1CCc2ccccc21)c1ccc(S(=O)(=O)N2CCCC2)cc1 (stereo unspecified),-6.8%,-2.2%,4.6%,-2.6%,4.11µM*,0.7%,0.7%,1.3%,?
